Sampled rows, rich in hits. Any-hit rate of the full collection: about 10%.
HEK293 tox – Cytotoxic Profiling in HEK 293 Cell Line of Diverse Libraries Using Quantitative High-Throughput Screening; AID 1345083, 2018; Potency, µM (series often up to 115 µM), for the others: top-dose activity change, negative = cytotoxicity, most hits filed as inhibitors; hit rate 6.6% among 94,000; HEK 293 viability, ATP luminescence (CellTiter-Glo), 48-72 h; also: nearly all actives have a fitted effect of over 60% in size
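HEK 293 cells seeded at 250 cells/well were exposed to compound for 48 or 72 hr at 37 degree Celsius. Viability taken as ATP content by CellTiter-Glo luminescence.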
hNpr1 antagonist – Natriuretic polypeptide receptor (hNpr1) antagonism - Primary qHTS; Potency, µM (titrated, usually from 46.3 µM), for the others: at the top dose activity change, negative = inhibition, hits mostly inhibitors; HEK293 hNpr1 GloSensor cGMP, ANP-stimulated luminescence; hit rate 1.6% among 76,000; calls by dose curve; also: nearly all actives have a fitted effect of over 60% in size
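HEK293 cells stably expressing human Npr1 and cGMP GloSensor pGS-40F, loaded 2 h with 2% GloSensor reagent, given compound 30 min at room temperature. Luminescence read before and 20 min after 0.1 nM hNppA.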
FLuc inh – Firefly luciferase inhibition profiling of diverse chemical library using quantitative high-throughput screening. hit rate 2.5% among 76,000. Luciferin 4-monooxygenase (Photinus pyralis), P08659. purified P. pyralis luciferase, luminescence, biochemical. Potency, µM (series often up to 115 µM), actives largely listed as inhibitors; also: nearly all actives have a fitted effect of over 65% in size
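Purified P. pyralis luciferase (10nM final) in 50mM Tris acetate pH 7.5, 10mM Mg acetate, 0.01% Tween-20, 0.05% BSA with 10uM D-luciferin and 10uM ATP. Compounds titrated qHTS. Luminescence imaged on CCD.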
3T3 cytotox – Cytotoxic Profiling in NIH 3T3 Cell Line of Diverse Libraries Using Quantitative High-Throughput Screening | NIH 3T3 viability, CellTiter-Glo ATP luminescence, 48-72 h | Potency, µM (doses to about 96.7 µM), for inactives: at the top dose activity change, negative = cytotoxicity, actives largely listed as inhibitors | hit rate 4.3% among 94,000 | AID 1345082, 2018; also: nearly all actives have a fitted effect of over 55% in size
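Cytotoxicity was measured by CellTiter-Glo ATP luminescence after 48 or 72 h compound exposure at 37 °C. Mouse NIH 3T3 fibroblasts were seeded at 400 cells/well and dosed by 23 nL pin transfer.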
GPT2 inh – Primary qHTS assay for inhibitors of Glutamate pyruvate transaminase 2 (GPT2) | Alanine aminotransferase 2 (Homo sapiens), Q8TD30 | Recombinant GPT2, coupled pyruvate oxidase/HRP Amplex Red fluorescence | hit rate 0.25% among 100,000 | Potency, µM (titrated, usually from 57.7 µM), for the others: at the top dose activity change, negative = inhibition, hits mostly inhibitors; also: nearly all actives have a fitted effect of over 60% in size
Target sequence (Q8TD30 whole entry, looked up): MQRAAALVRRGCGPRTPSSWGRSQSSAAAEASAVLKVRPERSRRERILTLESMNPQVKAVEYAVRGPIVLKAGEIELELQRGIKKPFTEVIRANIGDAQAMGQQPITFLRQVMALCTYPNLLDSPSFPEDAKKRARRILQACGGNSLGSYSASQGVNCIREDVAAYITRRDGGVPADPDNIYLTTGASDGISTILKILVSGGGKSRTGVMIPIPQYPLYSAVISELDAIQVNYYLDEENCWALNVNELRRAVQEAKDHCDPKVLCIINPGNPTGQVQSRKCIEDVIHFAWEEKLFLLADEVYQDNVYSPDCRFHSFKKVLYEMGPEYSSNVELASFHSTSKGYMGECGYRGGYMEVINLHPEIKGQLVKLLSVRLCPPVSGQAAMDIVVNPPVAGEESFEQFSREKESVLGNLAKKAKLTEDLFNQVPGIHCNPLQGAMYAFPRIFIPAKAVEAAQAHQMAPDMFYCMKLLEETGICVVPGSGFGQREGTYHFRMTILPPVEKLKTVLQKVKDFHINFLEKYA
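GPT2 10ng/uL, a-KG 250uM, L-Ala 2mM, HEPES pH7.5 + 0.0001% Tween; 30 min RT. Then Amplex mix (PO/HRP/ThPP), 30 min RT dark, fluorescence. AOA 50uM used as positive control.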
Starred values were filed as active, the others as inactive; [ ] = remark or other dose. Unless noted, calls follow the shape of the dose curve; as a rule, active = well fitted curve in the direction sought with a large enough effect; inconclusive = small, poorly fitted or top-dose-only effect, or another doubt; inactive = no such curve, though single readings can be large; an effect the other way counts as inactive or inconclusive. % is scaled to controls: 0 for no effect and ±100 for the full control effect; potency is read from the fitted curve at half-maximal effect.

What do the screens show for `CCn1ccnc1CN(C)Cc1cn(C)nc1-c1ccc(Oc2ccccc2)cc1`?
HEK293 tox: 40µM*; hNpr1 antagonist: -8%; FLuc inh: inactive; 3T3 cytotox: inconclusive; GPT2 inh: -18%

How did Cc1ccc(-c2cc(C(=O)NCc3ccc(C(F)(F)F)cc3)c3cnn(C)c3n2)c(C)c1 do in these assays?
HEK293 tox: 35µM*; 3T3 cytotox: inconclusive; GPT2 inh: inactive

Results for Fc1ccc(CN2CCOC[C@H]2c2ncc(-c3cccc(Cl)c3)[nH]2)cc1 ?
HEK293 tox: inconclusive; hNpr1 antagonist: inconclusive; FLuc inh: inactive; 3T3 cytotox: 71µM*; GPT2 inh: -20%[88.5 µM]

What do the screens show for `COc1ccc(F)cc1Nc1cnc2ccc(N(C)C)nn12`?
HEK293 tox: 100µM*; hNpr1 antagonist: 1%[70.6 µM]; FLuc inh: inactive; 3T3 cytotox: inconclusive; GPT2 inh: inconclusive

Results for CCCn1c(C)cnc1CC1CCN(C(=O)c2ccccc2F)CC1 ?
HEK293 tox: -31%; 3T3 cytotox: -34%; GPT2 inh: -3%

How did O[C@@H]1C[C@@H](c2nc(-c3ccccc3)no2)N(Cc2cc3ccccc3o2)C1 do in these assays?
HEK293 tox: inconclusive; hNpr1 antagonist: 2%[70.6 µM]; FLuc inh: 40µM*; 3T3 cytotox: inconclusive; GPT2 inh: -6%[88.5 µM]

What do the screens show for `CC(=O)Nc1ccc(S(=O)(=O)N[C@H]2CO[C@H]3[C@@H]2OC[C@@H]3Nc2nccc(C(C)(C)C)n2)cc1`?
HEK293 tox: inconclusive; hNpr1 antagonist: 16µM*; FLuc inh: inconclusive; 3T3 cytotox: inconclusive; GPT2 inh: inactive

Results for COc1ccc(-c2nc(C(=O)NCc3cccnc3)n3ccccc23)cc1 ?
HEK293 tox: inconclusive; hNpr1 antagonist: 1%; FLuc inh: inactive; 3T3 cytotox: inconclusive; GPT2 inh: -4%

How did COc1ccc(-c2noc(-c3nc(-c4ccccn4)no3)n2)cc1 do in these assays?
HEK293 tox: 9%; hNpr1 antagonist: 0%; FLuc inh: inactive; 3T3 cytotox: inactive; GPT2 inh: inactive

Results for CC1=C[C@@H](CN2CCN(C)CC2)[C@H](C(C)C)C[C@H]1Cc1nnc(-c2ccccc2F)o1 ?
HEK293 tox: 45µM*; hNpr1 antagonist: 1%[70.6 µM]; FLuc inh: inactive; 3T3 cytotox: inconclusive; GPT2 inh: -3%[88.5 µM]

How did CCc1nc2c(c(-c3ccc(OC)cc3)n1)CCN(C(=O)c1ccccc1OC)CC2 do in these assays?
HEK293 tox: -5%; 3T3 cytotox: inconclusive; GPT2 inh: inactive

Results for COCCNC(=O)CNC(=O)c1cccc(-c2ccc(C(F)(F)F)cc2)c1 ?
HEK293 tox: inconclusive; 3T3 cytotox: inconclusive; GPT2 inh: inactive

Results for O=C(Nc1ccc(F)cc1)C1CCCN(Cc2cccc(-c3cccs3)c2)C1 (centres undefined) ?
HEK293 tox: 40µM*; 3T3 cytotox: inconclusive

Results for Cc1ccc(NC(=O)N2CC(N3C(=O)c4c(c(C)nn4-c4ccccc4)C3C3CC3)C2)cc1F (centres undefined) ?
HEK293 tox: inconclusive; 3T3 cytotox: -15%

Results for CCN1C(=O)C2CC3(CCN(Cc4ccc5cc[nH]c5c4)CC3)CN2C1=O (centres undefined) ?
HEK293 tox: inconclusive; hNpr1 antagonist: -1%; FLuc inh: inactive; 3T3 cytotox: -4%; GPT2 inh: -12%

How did CN(C(=O)Cc1ccc(F)cc1)C1CCCc2ccccc21 (centres undefined) do in these assays?
HEK293 tox: 100µM*; hNpr1 antagonist: 0%[70.6 µM]; FLuc inh: inactive; 3T3 cytotox: -24%[138 µM]; GPT2 inh: inactive

How did COC(=O)c1ccc2nc(CO[C@H]3CN(Cc4cn(C)c5ccccc45)C[C@H]3F)[nH]c2c1 do in these assays?
HEK293 tox: inconclusive; hNpr1 antagonist: -17%; FLuc inh: inactive; 3T3 cytotox: inconclusive; GPT2 inh: -21%

How did CC1CCN(CC2CCCCCN2C(=O)Nc2ccc3c(c2)OCCO3)CC1 (centres undefined) do in these assays?
HEK293 tox: inconclusive; hNpr1 antagonist: -13%; FLuc inh: 16µM*; 3T3 cytotox: -14%; GPT2 inh: inactive

What do the screens show for `CC(C)C(=O)N1CCN(c2nc3c(s2)CC(C(=O)Nc2ccc(Cl)cc2)CC3)CC1` (centres undefined)?
HEK293 tox: inconclusive; hNpr1 antagonist: -17%; FLuc inh: inactive; 3T3 cytotox: -18%; GPT2 inh: 2%

How did c1ccc2sc(SSc3nc4ccccc4s3)nc2c1 do in these assays?
GPT2 inh: 4%[27.3 µM]

Results for O=S(=O)(c1cccs1)N1CCN(c2ccc3nnc(C4CC4)n3n2)CC1 ?
HEK293 tox: -29%; 3T3 cytotox: inconclusive

How did O=C(N[C@H]1CCN2C(=O)c3cc(-c4ccc(Cl)cc4)ccc3NC(=O)[C@H]12)c1cccs1 do in these assays?
HEK293 tox: inconclusive; hNpr1 antagonist: -15%; FLuc inh: 11µM*; 3T3 cytotox: inconclusive; GPT2 inh: 3%

Results for COC[C@H]1C[C@@H](NC(=O)c2nc3ccccc3s2)[C@H](O)[C@@H]1O ?
HEK293 tox: -5%[172 µM]; hNpr1 antagonist: -9%[70.6 µM]; FLuc inh: inactive; 3T3 cytotox: -7%[138 µM]; GPT2 inh: inactive

Results for O=C(NCc1cccs1)c1cc(-c2cccs2)c2cccn2n1 ?
HEK293 tox: 50µM*; 3T3 cytotox: inconclusive; GPT2 inh: -3%

What do the screens show for `COc1cccc(-c2ccc(CN3CCCC(NC(=O)c4cccc(Cl)c4)C3)cc2)c1` (centres undefined)?
HEK293 tox: inconclusive; 3T3 cytotox: 32µM*; GPT2 inh: inactive

Results for O=C(NC1CCCCC1)N1CCCC1c1nncn1C1CCCC1 (centres undefined) ?
HEK293 tox: -9%; 3T3 cytotox: -13%; GPT2 inh: -2%

High-throughput results deposited in PubChem by National Center for Advancing Translational Sciences (NCATS).
